Records with an inconclusive call do not appear. Active and inactive are the calls of the source. Rule for the calls: active = hit-call score of the fitted dose curve at least 0.9, where 1 is the maximum; inactive = score below 0.9.

The target in the assay is human ROCK1 AGC Kinase, ROCK1 (gene 6093) (UniProt Q13464). The assay can be described thus: ERF_FR_ENZ_hROCK1: Eurofins (ERF) Enzymatic Radiometric [Km ATP] KinaseProfiler LeadHunter Assay for human ROCK1 AGC Kinase. The procedure: ERF_FR_ENZ_hROCK1 is a biochemical, single-readout assay that uses extracted gene-proteins in a cell-free assay. Measurements were taken 0.33 hour after chemical dosing in a 96-well plate. See ROCK1 Human AGC Kinase Enzymatic LANCE Assay [Km ATP], Cerep.ERF_FR_ENZ_hROCK1 is an assay component calculated from the ERF_FR_ENZ_hROCK1 assay. It is designed to measure enzyme activity using a type of enzyme reporter as detected by fluorescence intensity with LANCE technology.Data from the assay component ERF_FR_ENZ_hROCK1 was analyzed at the assay endpoint, ERF_FR_ENZ_hROCK1, in the positive analysis fitting direction relative to DMSO as the negative control and baseline of activity. Using a type of enzyme reporter, loss-of-signal activity can be used to understand changes in enzymatic activity as they relate to gene ROCK1. To generalize the intended target to other relatable targets, this assay endpoint is annotated to the kinase intended target family, where the subfamily is serine/threonine kinase.
Chain of human ROCK1 AGC Kinase, ROCK1 (gene 6093) (Q13464 whole entry, looked up): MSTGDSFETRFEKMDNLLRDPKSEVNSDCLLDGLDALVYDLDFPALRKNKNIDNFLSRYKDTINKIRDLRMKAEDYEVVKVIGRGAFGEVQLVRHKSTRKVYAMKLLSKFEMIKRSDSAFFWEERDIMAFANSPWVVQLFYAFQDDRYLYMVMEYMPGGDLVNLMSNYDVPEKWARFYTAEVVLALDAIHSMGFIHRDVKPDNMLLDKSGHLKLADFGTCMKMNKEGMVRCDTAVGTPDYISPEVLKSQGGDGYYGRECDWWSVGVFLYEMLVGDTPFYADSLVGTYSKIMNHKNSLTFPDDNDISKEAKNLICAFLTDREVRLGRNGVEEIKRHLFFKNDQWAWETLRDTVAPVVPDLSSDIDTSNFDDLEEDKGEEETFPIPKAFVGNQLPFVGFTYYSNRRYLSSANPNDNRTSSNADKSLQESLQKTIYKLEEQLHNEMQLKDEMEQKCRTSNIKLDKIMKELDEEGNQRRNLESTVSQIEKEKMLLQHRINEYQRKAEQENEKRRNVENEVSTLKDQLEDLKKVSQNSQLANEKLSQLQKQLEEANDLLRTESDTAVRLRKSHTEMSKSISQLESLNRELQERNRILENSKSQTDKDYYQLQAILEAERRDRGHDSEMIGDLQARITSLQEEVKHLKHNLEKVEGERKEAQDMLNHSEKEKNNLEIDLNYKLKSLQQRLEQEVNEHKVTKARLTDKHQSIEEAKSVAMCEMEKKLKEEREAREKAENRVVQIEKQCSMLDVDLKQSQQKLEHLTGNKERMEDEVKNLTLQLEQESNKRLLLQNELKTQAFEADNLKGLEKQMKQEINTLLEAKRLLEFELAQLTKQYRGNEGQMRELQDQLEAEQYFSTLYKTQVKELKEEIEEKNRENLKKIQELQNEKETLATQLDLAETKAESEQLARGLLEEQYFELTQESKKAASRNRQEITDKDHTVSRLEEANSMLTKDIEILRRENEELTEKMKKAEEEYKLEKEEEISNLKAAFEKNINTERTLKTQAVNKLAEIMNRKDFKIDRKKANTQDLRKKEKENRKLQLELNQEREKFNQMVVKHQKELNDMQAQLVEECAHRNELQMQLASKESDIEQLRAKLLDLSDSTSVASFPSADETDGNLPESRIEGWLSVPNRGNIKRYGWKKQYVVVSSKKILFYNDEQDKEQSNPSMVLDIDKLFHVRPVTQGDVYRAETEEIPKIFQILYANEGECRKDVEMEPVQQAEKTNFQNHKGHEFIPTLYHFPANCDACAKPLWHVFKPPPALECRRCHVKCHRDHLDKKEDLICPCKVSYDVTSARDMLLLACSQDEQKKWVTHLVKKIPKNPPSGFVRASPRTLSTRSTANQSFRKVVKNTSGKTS
ROCK-I (h) is incubated with 8 mM MOPS pH 7.0, 0.2 mM EDTA, 30 uM […], 10 mM MgAcetate and [gamma-33P]-ATP (specific activity and concentration as required). The reaction is initiated by the addition of the Mg/ATP mix. After incubation for 40 minutes at room temperature, the reaction is stopped by the addition of phosphoric acid to a concentration of 0.5%. […]
On to `O=C(/C=C/c1ccc(O)cc1)CC(=O)/C=C/c1ccc(O)cc1`, for which the result was inactive.

`COc1cc(CCC(=O)CC(=O)CCc2ccc(O)c(OC)c2)ccc1O`: the compound was called inactive.
